# A selection: hits, their analogues and other compounds. The true share with any hit is near 2.6%.
# PME-1 primary – PME-1 (human) inhibition | recombinant PME-1, FP-Rh probe fluorescence polarization | inhibition, % at 5.9 µM | 320,000 tested, 0.53% active;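 active = inhibition above the campaign mean of all compounds plus 3 SD, cut at about 26% in these data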;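 note: competitive labeling of PME-1 active site by serine hydrolase directed probe; 0% = PME-1 with DMSO and 100% = wells lacking PME-1 enzyme; inhibitors block probe labeling so polarization falls and inhibition rises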
# Target sequence (Q9Y570 whole entry, looked up): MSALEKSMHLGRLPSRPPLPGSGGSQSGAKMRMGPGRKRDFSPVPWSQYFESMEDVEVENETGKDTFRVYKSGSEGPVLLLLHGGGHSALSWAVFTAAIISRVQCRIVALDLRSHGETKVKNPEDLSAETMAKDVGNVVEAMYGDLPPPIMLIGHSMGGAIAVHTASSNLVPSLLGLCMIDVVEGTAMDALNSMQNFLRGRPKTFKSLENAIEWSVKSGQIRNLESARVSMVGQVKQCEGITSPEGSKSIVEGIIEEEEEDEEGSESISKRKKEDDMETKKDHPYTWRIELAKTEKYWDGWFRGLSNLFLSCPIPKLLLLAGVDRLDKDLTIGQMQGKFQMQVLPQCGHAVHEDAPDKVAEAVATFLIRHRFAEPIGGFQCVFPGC
# PAD4 FP inh – inhibitors of human PAD4; inhibition, % at 6.36 µM; AID 485272; recombinant PAD4, RCA probe fluorescence polarization; Q9UM07; 330,000 tested, 0.41% active;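 active = percent inhibition above a cutoff equal to the mean of all tested compounds plus 3 SD, cut at about 15% in these data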;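 note: 0% = PAD4 with RCA probe and DMSO and 100% = probe without PAD4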
# Fam108B inh – blocks mouse Fam108B hydrolase in RBBP9 counter-screen; 300,000 tested, 0.33% active; recombinant Fam108B, FP-Rh probe fluorescence polarization; inhibition, % at 9.51 µM; AID 1947;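 active = inhibition above the screen mean inhibition plus 3 SD, computed separately per campaign, cut at about 18% in these data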;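 note: inhibitors lower polarization as less probe binds the enzyme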
# SIAE inh – inhibitors of human sialic acid acetylesterase SIAE; Q9HAT2; AID 1053197; 370,000 tested, 0.69% active; inhibition, % at 9.66 µM; SIAE FP-Rh probe binding, fluorescence polarization;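 active = inhibition above a cutoff: mean of compounds within the control limits plus 3 SD of those, cut at about 17% in these data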;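 note: 0% = plate median of compound wells and 100% = probe without SIAE protein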
# TCR CD3 inh – human TCR-CD3 binding inhibition; TAMRA-labeled TCR probe fluorescence, biochemical; inhibition, % at 9.4 µM; 360,000 tested, 0.37% active; AID 651800; in the data active = inhibition above about 19%;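 note: recombinant mutant TCR 2C K166C tagged with TAMRA read by polarization; 0% = receptor in buffer alone and 100% = receptor with positive control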
# PRMT1 FP inh – inhibitors of human PRMT1. Q99873. recombinant PRMT1, activity-based probe fluorescence polarization. inhibition, % at 2.79 µM. 370,000 tested, 1.3% active. AID 652257;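 active = inhibition above about 21% made by adding two undisclosed values, limit read from the data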
# Target sequence (Q99873 whole entry, looked up): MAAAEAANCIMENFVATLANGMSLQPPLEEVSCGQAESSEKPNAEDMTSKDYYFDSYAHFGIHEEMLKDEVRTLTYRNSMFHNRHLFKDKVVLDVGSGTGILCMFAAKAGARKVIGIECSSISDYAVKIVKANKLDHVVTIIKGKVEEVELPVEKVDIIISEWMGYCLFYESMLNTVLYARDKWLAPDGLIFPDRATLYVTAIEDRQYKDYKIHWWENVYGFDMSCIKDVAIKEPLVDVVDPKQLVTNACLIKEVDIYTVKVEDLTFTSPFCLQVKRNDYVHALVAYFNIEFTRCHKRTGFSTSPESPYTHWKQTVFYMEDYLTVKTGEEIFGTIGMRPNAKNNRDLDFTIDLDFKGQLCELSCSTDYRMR
# Fam108b confirm – confirmation of mouse Fam108b serine hydrolase inhibitors. shares compounds with Fam108B inh. recombinant Fam108b, FP-Rh probe fluorescence polarization. inhibition, % at 9.51 µM. 930 tested, 44% active. AID 1978;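 active = inhibition above a limit from the primary screen, the mean over all compounds plus 3 SD, cut at about 19% in these data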;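 note: 0% = median of active Fam108b wells and 100% = catalytically dead S170A mutant; inhibitors free the probe so polarization falls as inhibition rises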
# Fam108b inh – inhibits mouse Fam108b in gel-based ABPP; shares compounds with Fam108B inh; recombinant Fam108b, fluorophosphonate probe; inhibition, % at 20 µM; 260 tested, 44% active; in the data active = inhibition above about 40%
# Active calls of the source: *; . = no result given.
SMILES,PME-1 primary,PAD4 FP inh,Fam108B inh,SIAE inh,TCR CD3 inh,PRMT1 FP inh,Fam108b confirm,others
Brc1ccc(C2Nc3cccc4cccc(c34)N2)o1,19.1,5.0,26.1*,.,.,.,8.2,
O=c1/c(=C\c2cc([N+](=O)[O-])cc([N+](=O)[O-])c2O)sc2nc3ccccc3n12,3.7,-19.2,52.0*,.,.,.,39.4*,
CC(C)(C)NC(=O)C(c1ccccc1F)n1c(=O)c(-c2ccco2)nc2ccccc21 (stereo not given),.,.,.,-8.9,2.7,15.4,.,
COc1ccc(Br)cc1C1CC(=O)N2CN(C)CSC2=C1C#N (stereo not given),0.0,-2.7,-2.5,-5.1,0.5,17.4,.,
CC(CCN1CCC(C(O)(c2ccccc2)c2ccccc2)CC1)Oc1ccc(F)cc1 (stereo not given),.,.,.,-31.0,.,0.3,.,
CCOc1ccc(C(N)=O)cc1OC,-2.0,2.7,-2.3,-5.7,-5.3,2.4,.,
COC(=O)CN1CCN(C(=O)c2csc(N3CCOCC3)n2)CC1,.,.,.,-0.5,.,-3.2,.,
COc1ccc2[nH]c3c(N4CCc5ccccc5C4)ncnc3c2c1,29.8*,4.1,18.9*,16.6,5.4,-3.1,-5.3,
CCOc1ccc(NC(=S)Nc2ccc3nsnc3c2)cc1,51.9*,75.8*,80.0*,3.4,7.5,16.8,24.9*,
O=C(Nc1ccc(F)cc1)OCc1cn(Cc2cccc(F)c2)nn1,.,.,.,-1.5,.,1.9,.,
O=C1C(=O)c2ccc(-c3ccccc3)cc2-c2ccccc21,16.0,-2.9,54.4*,-0.4,-0.7,0.1,69.3*,Fam108b inh=15.0
N#Cc1ccc2ccn(CC(=O)NCc3ccccc3)c2c1,1.1,-4.9,33.2*,-2.4,0.0,-0.4,4.2,
C/C(=N\NC(=O)c1cccc(Cl)c1)C1C(=O)c2ccccc2C1=O,4.0,1.0,30.9*,1.4,14.3,3.8,34.4*,
Cc1[nH]c2ccccc2c1C=NNC(=O)c1cccc(S(=O)(=O)Nc2cccc(C(F)(F)F)c2)c1,.,.,.,.,.,.,.,Fam108b inh=95.0*
CCOC(=O)[C@@]12CCCC=C1N(CCc1ccc(Cl)cc1)C(=O)[C@H]2CC(=O)N1CCN(C(=O)c2ccco2)CC1,.,.,.,6.8,.,-1.2,.,
Cc1nc(SC2CC(=O)N(c3ccccc3)C2=O)nc2c1CCCC2 (stereo not given),1.2,0.7,-0.9,-1.3,2.8,7.5,.,
O=c1oc(-c2cccs2)nc2c1cnn2-c1ccccc1,1.6,-0.9,20.5*,1.6,-5.1,1.6,22.9*,
COc1cc2c(c(OC)c1OC)-c1ccc(N(C)CC(OC)OC)c(=O)cc1[C@@H](NC(C)=O)CC2,5.4,-2.0,19.4*,8.4,-2.5,5.0,-7.1,
Cn1c2ccccc2c(=O)n2c(=O)c3ccccc3cc12,6.7,68.7*,28.7*,.,.,.,5.8,
COc1ccc(-c2csc(NC(=O)c3ccccc3NS(=O)(=O)c3ccc(C)cc3)n2)cc1,20.8,-5.9,35.8*,1.3,5.6,1.6,11.9,
O=C(NCCc1c[nH]c2ccccc12)OCc1cn(Cc2ccccc2F)nn1,.,.,.,4.0,.,-1.5,.,
O=C(Cc1cccc2ccccc12)Nc1nc(-c2cccc([N+](=O)[O-])c2)cs1,14.0,-0.8,19.6*,1.4,5.5,0.7,8.9,
N#C/C(=C(/O)c1ccco1)c1nc2ccccc2s1,-1.9,-4.7,5.2,-0.1,2.4,1.4,.,
CCOC(=O)c1csc(NC(=O)C2CCCN(S(=O)(=O)c3ccc(C)cc3)C2)n1 (stereo not given),.,.,.,-2.4,.,-0.2,.,
COCC(=O)N(Cc1cc2cc(OC)ccc2[nH]c1=O)c1ccc(C)cc1,-1.1,-5.8,23.5*,-1.8,4.4,0.1,6.0,
SMILES,PME-1 primary,PAD4 FP inh,Fam108B inh,SIAE inh,TCR CD3 inh,PRMT1 FP inh,Fam108b confirm,others
CC1=NN(c2ccccc2)C(=O)/C1=C/c1c(O)n(-c2ccc(F)c(Cl)c2)[nH]c1=O,68.0*,-2.0,66.8*,.,.,.,65.4*,Fam108b inh=0.0
COc1ccc(NC2CC(=O)N(c3ccccc3)C2=O)cc1 (stereo not given),-3.5,4.9,8.2,0.8,-10.0,-0.5,.,
O=C(Nc1cccc(C(F)(F)F)c1)Nc1ccc(N2CCCC2)c(S(=O)(=O)Nc2ccccc2Cl)c1,20.0,-0.3,35.5*,-24.9,0.7,-1.5,31.7*,Fam108b inh=95.0*
COc1cc(O)ccc1/C=N/NC(=O)c1ccc([N+](=O)[O-])cc1,-1.5,-1.1,-2.6,6.0,2.1,2.2,.,
COc1ccc(OC)c(NC(=O)CCN2CCN(C)CC2)c1,-10.9,-2.4,-4.9,2.2,-2.2,-0.8,.,
COC(=O)[C@]12C[C@H](CC(=O)NCC34CC5CC(CC(C5)C3)C4)C(=O)N(Cc3ccco3)C1=C[C@H](COCc1ccccc1)O[C@@H]2C,.,.,.,0.6,.,4.8,.,
COc1ccc(NS(=O)(=O)c2ccc3oc(Nc4ccc5c(c4)OCCO5)nc3c2)cc1,32.2*,-6.3,30.1*,-8.0,-4.0,6.9,-1.1,
Nc1ccc(N)c(C(=O)O)c1,3.8,0.1,56.9*,.,.,.,45.0*,Fam108b inh=0.0
C=CCN(C)CC#Cc1ccc(F)cc1,.,.,.,-0.6,.,2.3,.,
O=C(Nc1cccc(Cl)c1)Nc1ccc2c(c1)OCO2,20.2,1.4,19.1*,10.8,5.5,1.8,-1.4,
O=C(CNc1cccc2ccccc12)N/N=C/c1cccc(Oc2ccccc2)c1,36.2*,-5.4,32.5*,13.0,-0.3,0.3,12.8,
N#Cc1ccc(/C=C2\CC3(OC(=O)c4ccccc4)CCCN2C3)cc1 (stereo not given),.,.,.,-8.0,.,-1.2,.,
CCC(=O)N1CCc2cc(Br)c(S(=O)(=O)NCCCN(C)Cc3ccccc3)cc21,.,.,.,5.1,.,-1.3,.,
COC(=O)C(C(=O)OC)C1OC23CN(S(=O)(=O)c4ccc(C)cc4)C=CC2(C)C3c2ccccc21 (stereo not given),.,.,.,3.5,.,1.1,.,
O=C(NN=C1CCN(Cc2ccccc2)CC1)c1cc2ccccc2cc1O,29.0*,-3.5,33.5*,11.7,8.9,-0.8,-2.7,
CCOc1ccc2nc3cc(NCc4ccc(OC)cc4)ccc3c(N)c2c1,5.0,-6.7,23.7*,.,.,.,-8.4,
O=C(O)c1cccc(-c2ccc(/C=c3/sc4nc5ccccc5n4c3=O)o2)c1,-10.8,-1.8,25.3*,-14.1,14.8,24.2*,9.1,
S=C(NCc1ccccc1)NCc1ccco1,.,.,.,-0.6,-5.5,9.2,.,
COc1cc(OC)cc(-c2nnc(Nc3nc4c(F)cccc4s3)o2)c1,61.0*,-6.1,18.9*,-10.3,-1.6,3.1,13.1,
CC(=O)N(C)c1ccc(N=Cc2cc3c(cc2[N+](=O)[O-])OCO3)cc1,0.5,-11.6,-0.1,12.7,7.8,-0.9,.,
Cc1cc2nc(-c3ccco3)c(CC(C)(C)C)n2c(C)c1Br,.,.,.,5.5,7.7,6.4,.,
CCOC(=O)CC[C@@H]1CC[C@]2(CCCN(C(=O)C3CCCCC3)C2)O1,.,.,.,4.1,.,0.1,.,

# Assay outcomes (PubChem BioAssay)
